# According to PubChem BioAssay AID687014 (The Scripps Research Institute Molecular Screening Center, 2013):
# The campaign covered roughly 370,000 compounds. About 6,800 (1.8%) were called active. The list comes from a sample in which actives are over-represented; it also holds similar structures and randomly drawn compounds. A number with no mark means an inactive call.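 How the source made its calls: active means activation above a cutoff set at the mean of all screened compounds plus 3 SD (cut at about 10% in these data); inactive means the rest.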
# Tested on: Nuclear hormone receptor DAF-12 (Heterodera glycines), GAL4 fusion
# Assay: H. glycines DAF-12 receptor agonists, primary screen, cell-based, luminescence, HEK293, GAL4 fusion, UAS-luciferase (AID 687014);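 further: 0% = DMSO wells and 100% = sodium butyrate wells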
# Settings: HEK293 GAL4-hgDAF12 UAS-luciferase reporter, agonist luminescence; at 6.8 µM; active compounds read high; normalized to butyrate control
row,Compound,activation
1,Cc1ccc(C)c(NC(=O)CCC(=O)N/N=C2/CC(=O)CC(C)(C)C2)c1,-0.63%
2,Brc1ccc2nc(N3CCCC3)sc2c1,14.3% (active)
3,COc1ccc(N2CCN(C(=S)Nc3ccc(S(N)(=O)=O)cc3)CC2)cc1,-4.74%
4,Cc1cc2c(nc1C)CCCN2C,0.83%
5,COC(=O)C[C@@H]1CC[C@H]2[C@@H](COc3ccc(NS(=O)(=O)CC(F)(F)F)cc3C(=O)N2C)O1,-0.04%
6,O=S(=O)(c1ccc(SCc2ccccc2)nc1)N1CCCCCC1,3.56%
7,COc1cccc(-c2nnc(N(C)C(=O)c3ccno3)s2)c1,3.08%
8,CC(=O)C1=C(C)N(Cc2ccc(Cl)cc2)C(=S)NC1c1ccc(F)cc1 (stereo not given),3.22%
9,Cc1ccc(NC(=O)c2cc(C)nn2-c2ccccc2)c(C)c1,-1.76%
10,Cc1cccc(N2C(=O)SC(SC(=Nc3ccccc3)Nc3ccccc3)C2=O)c1 (stereo not given),12.4% (active)
11,O=C(COC(=O)/C=C/c1ccc2c(c1)OCO2)NC1CCS(=O)(=O)C1 (stereo not given),-2.83%
12,O=C1Nc2ccccc2OC1CC(=O)N1CCCCCCC1 (stereo not given),3.97%
13,Cn1nc(-c2ccccc2)c(CSc2cccc(Cl)c2)c1Cl,-1.11%
14,O=C(OC12CCCN(C1)/C(=C/c1cccnc1)C2)C1CCCC1 (stereo not given),-3.6%
15,O=C(NC1=CC(=O)c2ccccc2C1=O)c1ccccc1,-6.53%
16,COc1ccc(OC)c(NC(=O)C2CCCN2S(=O)(=O)c2ccc3c(c2)CC(C)N3C(C)=O)c1 (stereo not given),-2.45%
17,CN(CCc1ccccc1)C(=O)Cn1nc(-c2ccccc2)ccc1=O,1.22%
18,O=C(N/N=C/c1cccc2cccnc12)[C@H]1C[C@@H]1c1ccccc1,-1.03%
19,Cc1cccc(OCC(=O)OCC(=O)Nc2ccc(Cl)cn2)c1,0.27%
20,C/C(=N\NC(=O)C(N)=O)c1ccc2c(c1)OCCO2,4.44%
21,Cn1cc([N+](=O)[O-])c(C(=O)Nc2ccc3c(c2)OCCO3)n1,5.47%
22,Cc1cc(Br)cn2c(Cc3ccccc3C(F)(F)F)c(-c3ccc(C#N)cc3)nc12,-0.23%
23,CCN(C(=O)CSc1cccc[n+]1[O-])c1ccccc1,-0.46%

row,Compound,activation
1,COC(=O)c1ccc(-c2noc(CN(Cc3ccccn3)CC3CCCO3)n2)cc1 (stereo not given),1.07%
2,CCOc1cc(C(=O)N2CCc3cc(OC)c(OC)cc3C2)ccc1OC(F)F,-2.99%
3,Nc1[nH]c(/C=C2/CCCCC2n2[nH]c(=O)n(-c3ccccc3)c2=O)c(Cc2ccccc2)[n+]1Cc1ccccc1 (stereo not given),0.06%
4,CN(C)c1ccc(/C=N/NC(=O)c2ccc(Cn3cc(Br)cn3)o2)cc1,5.9%
5,N#Cc1ccccc1NC(=O)c1cccc(COc2ccc(Cl)cc2Cl)c1,12.7% (active)
6,COc1ccc(/C(N)=N/OC(=O)CCCc2ccccc2)cc1,-0.4%
7,CC1CC(C)CN(CCCNC(=O)c2csc3c2CCCCC3)C1 (stereo not given),1.68%
8,O=C(O)c1c(NC(=O)N2CCCC2)sc2c1CCCC2,0.58%
9,COC(=O)N/N=C/c1cn(CCCOc2ccc(C)cc2)c2ccccc12,15% (active)
10,COCCNC(=O)Nc1ccc2nc(-c3ccco3)c(-c3ccco3)nc2c1,-6.29%
11,CCOc1ccccc1C(=O)N1CCC[C@@H]1C(=O)N1CCC[C@H]1C(=O)NCc1ccccc1,-0.69%
12,COC(=O)c1cc2c(N)c(C(=O)c3ccc(Cl)cc3)sc2nc1C(OC)OC,-0.74%
13,CCOc1ccc(/C=N\NC(=O)c2c(C)nc3cc(C)ccn23)cc1,-0.25%
14,CCOC(=O)c1csc(NC(=O)C2CCCN(S(=O)(=O)c3ccc(Cl)s3)C2)n1 (stereo not given),-0.73%
15,O=C(CN1C(=O)C2C3C=CC(C3)C2C1=O)Nc1nc(-c2ccccn2)cs1 (stereo not given),0.17%
16,CCOc1ccc(N(CC(=O)Nc2c(C)n(C)n(-c3ccccc3)c2=O)S(=O)(=O)c2ccc(Cl)s2)cc1,8.38%
17,C/C(=N\NC(=O)c1ccoc1C)c1ccccc1O,11.5% (active)
18,Cc1cc(OC(=O)NCCc2ccc(F)cc2)ccc1F,0.78%
19,CC(C)(C)c1ccc(C(=O)Nc2cc(Cl)c(Br)cc2C(=O)O)cc1,-1.36%
20,N#Cc1ccc(C2N=C(c3ccccc3)NO2)cc1 (stereo not given),9.37%
21,CCOc1ccc(S(=O)(=O)NCC2CCCO2)cc1 (stereo not given),-0.13%
22,Cc1ccccc1Nc1nc(N)nc(CSc2nnc3ccccn23)n1,-2.26%
23,COc1cc(OC)cc(-c2cc3ccc(F)cc3cn2)c1,8.86%

row,Compound,activation
1,Cc1c(C(=O)Nc2ccccc2)sc2nc3n(c(=O)c12)CCCCC3,10.5% (active)
2,CCS(=O)(=O)c1ccc2oc(SCC(=O)N3c4ccccc4CC3C)nc2c1 (stereo not given),-2.27%
3,COc1ccc(-n2c(SCC(=O)NC3CCCC3)nnc2-c2ccncc2)cc1,-0.49%
4,Cc1ccnc(NC(=O)C2CCN(S(=O)(=O)c3c(C)c(C)cc(C)c3C)CC2)c1,14.9% (active)
5,O=C(NN=Cc1ccco1)C(=O)Nc1ccc(Cl)c([N+](=O)[O-])c1,-2.99%
6,Nn1c(SCC(=O)Nc2ccc(S(N)(=O)=O)cc2)nnc1-c1n[nH]c2c1CCC2,0.61%
7,COc1ccc(CCNC(=O)NS(=O)(=O)c2ccc(C)cc2)cc1OC,-1.2%
8,COC(=O)[C@]12C[C@H](CC(=O)NCc3ccccc3)C(=O)N(CCc3ccc(OC)c(OC)c3)C1=C[C@H](C(C)(C)C)O[C@@H]2C,0.98%
9,CCCCOCCCNC(=O)C[C@H]1C[C@@]2(C(=O)OC)C(=C[C@H](C(C)(C)C)O[C@@H]2C)N(CCc2ccc(OC)c(OC)c2)C1=O,-0.02%
10,Cc1cnc(NC(=O)c2ccc(Cl)nc2)s1,12.4% (active)
11,CN(CC(=O)Nc1ccc(Cl)cc1)C(=O)CNC(=O)c1ccc2ccccc2c1,12.3% (active)
12,COc1ccc2cc(C(=O)C3CCCN(C(=O)c4sc(C)nc4C)C3)ccc2c1 (stereo not given),-1.02%
13,COC(=O)[C@]12C[C@H](CC(=O)NCc3ccccc3)C(=O)N(Cc3ccccc3)C1=C[C@H](COCc1ccccc1)O[C@@H]2C,-0.41%
14,COc1ccc(-c2c(NC(=O)c3ccco3)oc3ccc(Cl)cc3c2=O)cc1,0.05%
15,O=C(Nc1nnc(C2CC2)s1)c1ccccn1,12.5% (active)
16,C=C(C)C#CC(Cc1ccccc1)NCC1CC1 (stereo not given),1.34%
17,N#Cc1c(NC(=O)C2CC(Cl)=CCC2C(=O)O)sc2c1CCCCC2 (stereo not given),-1.72%
18,COc1cc(OC)c(-n2cc(-c3ccc(Cl)cc3)[nH]c2=O)cc1Cl,-2.27%
19,O=C(c1ccco1)N1CCN=C1SCc1cccc(Cl)c1,-5.1%
20,C=CCN1C(C(=O)OC)CN(Cc2cn(Cc3ccccc3)nn2)CCS1(=O)=O (stereo not given),0.93%
21,CC(C(=O)N=Nc1c(O)n(C)c2ccc(Br)cc12)n1cnc2ccccc2c1=O (stereo not given),0.17%
22,CC(=O)Nc1ccc(S(=O)(=O)NCC(=O)OCC(=O)c2ccc[nH]2)cc1,-0.16%
23,Cc1ccnc(NC(=O)CNC(=O)c2ccccc2)c1,2.39%

row,Compound,activation
1,CC1=C(N2CCN(c3ncccn3)CC2)CCC1=O,1.9%
2,CCn1c(SCCC(C)C)nnc1-c1c[nH]c2ccccc12,-2.13%
3,Nc1ccc2nn(-c3ccc(Cl)cc3)nc2c1,18.1% (active)
4,CC(C)(C)OC(=O)NCCc1ccccc1/C=C/S(=O)(=O)NCc1ccc(F)cc1,0.52%
5,Cc1cc(OC(=O)c2ccccc2Cl)ccc1N1C(=O)CCC1=O,1.41%
6,C[C@@H](NC(=O)c1ccccc1OCC(=O)Nc1ccc(I)cc1)C(=O)N(C)Cc1ccccc1,-2.59%
7,CCn1c2ccc(F)cc2c2nnc(SCCN3CCOCC3)nc21,0.7%
8,S=C(NN=Cc1ccccn1)Nc1ccccn1,14.5% (active)
9,Cc1ccc(-c2cn3cc(C)ccc3n2)cc1,-15.8%
10,COc1cccc(CNC(=O)[C@H]2CCCN2C(=O)[C@H]2CCCN2C(=O)c2cc(F)cc(F)c2)c1,0.08%
11,COc1ccc(C(=O)NC2CC(C)(C)Cc3c2cnn3-c2ccccc2)c(OC)c1 (stereo not given),-4.18%
12,Cc1ccnc(-n2sc3ccccc3c2=O)n1,4.36%
13,c1csc(-c2nnc(COc3ncnc4sccc34)o2)c1,1.72%
14,CCOc1ccc(Oc2c(Cl)cnn(-c3ccc(C)cc3)c2=O)cc1,1.52%
15,Nn1c(SCC(=O)N2c3ccccc3Sc3ccccc32)nnc1-c1n[nH]c2c1CCC2,-2.62%
16,Nc1c(C(=O)Nc2ccc3c(c2)OCCO3)nnn1Cc1ccccc1,11.1% (active)
17,O=C(NNC(=O)c1ccc(Cl)cc1Cl)c1cccs1,18.7% (active)
18,Cn1c(-c2ccco2)nc2cc3ccccc3cc21,19.3% (active)
19,Cc1ccnc(NC(=O)CCNS(=O)(=O)c2ccc(C)c(C)c2)c1,17.1% (active)
20,CCCOc1ccccc1-c1nc(SCCC(=O)O)n[nH]1,-0.41%
21,CCSc1nnc(NC(=O)c2ccc(C)cc2)s1,14.4% (active)
